The values that follow come from PubChem BioAssay (Tox21).

Records with an inconclusive call do not appear. A call without a number means that no potency is given here. Calls of active or inactive are those of the source. Calls come from the whole dose curve; as a rule, active = well fitted cell-killing curve with a large enough effect in the repeat runs; inconclusive = weak or mixed curves, or effect the other way; inactive = flat fitted curve, though single readings scatter.

Assay [1] can be described thus: cAMP Responsive Elements (CRE) small molecule antagonists, cell-based qHTS assay: qHTS cell viability counter screen (AID 2060913). Note: nearly all actives have a fitted effect of over 40% in size. In short, it runs like this:
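Viability of NKH477-stimulated (0.25 uM final) CRE-bla HEK293T cells is measured by CellTiter-Glo luminescence following 3 hrs compound exposure at 37 C.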

A short description of assay [2]: cAMP Responsive Elements (CRE) small molecule agonists, cell-based qHTS assay: qHTS cell viability counter screen (AID 2060914).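 Note: viability read after 3 h of compound exposure; nearly all actives have a fitted effect of over 50% in size.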 In short, it runs like this: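 CRE-bla HEK 293T cells, plated 18 h at 37 °C, were exposed to compounds for 3 h at 37 °C/5% CO2. Viability was then measured in the same wells by CellTiter-Glo luminescence after 30 min at room temperature.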
Background: Quantitative high-throughput screening tests each substance at several concentrations.

For `c1ccc2cc3c4ccccc4c4ccccc4c3cc2c1`, the Potency result in assay [1] and in assay [2] was “inactive” each time.
`OC/C=C/c1ccccc1`: the Potency result in assay [1] and in assay [2] was “inactive” in each case.
`CCC(CN)=C(c1ccccc1)c1ccccc1`: the Potency result in assay [1] and in assay [2] was “inactive” each time.
As to `NC(=O)NS(=O)(=O)c1ccc(Cl)cc1`, the Potency result in assay [1] and in assay [2] was “inactive” in each case.
Consider `CC(=O)OC[C@H]1O[C@@](COC(C)=O)(O[C@H]2O[C@H](COC(C)=O)[C@@H](OC(C)=O)[C@H](OC(C)=O)[C@H]2OC(C)=O)[C@@H](OC(C)=O)[C@@H]1OC(C)=O`, for which the Potency result in assay [1] and in assay [2] was “inactive” throughout.
For the compound `CC(C)(C)c1cc(O)c(C(C)(C)C)cc1O`, the Potency entry in assay [1] and in assay [2] was “inactive” throughout.
Regarding `CC(=O)N[C@@H](Cc1ccc(O)cc1)C(=O)O`, the Potency entry in assay [1] and in assay [2] was “inactive” throughout.
With `CCCCCCCCCCCCN1CCCCCC1=O`, the Potency entry in assay [1] and in assay [2] was “inactive” in each case.
Consider `COc1cc(C(=O)OCCCN2CCCN(CCCOC(=O)c3cc(OC)c(OC)c(OC)c3)CC2)cc(OC)c1OC`, for which the Potency entry in assay [1] and in assay [2] was “inactive” throughout.
As to `O=C(Oc1ccccc1)c1ccc2ccccc2c1O`, the Potency result in assay [1] and in assay [2] was “inactive” in each case.
As for `O=C(O)c1cc(-c2ccc(F)cc2F)ccc1O`, the Potency result in assay [1] and in assay [2] was “inactive” throughout.
Take `CC(CN(CCN(CC(C)OCCO)CC(C)OCCO)CC(C)OCCO)OCCO` (stereo not drawn): the Potency entry in assay [1] and in assay [2] was “inactive” throughout.
As for `CC/C=C(\C)C=O`, the Potency result in assay [1] and in assay [2] was “inactive” throughout.
In the case of `OC[C@H]1O[C@@H]2O[C@H]3[C@H](O)[C@@H](O)[C@@H](O[C@H]4[C@H](O)[C@@H](O)[C@@H](O[C@H]5[C@H](O)[C@@H](O)[C@@H](O[C@H]6[C@H](O)[C@@H](O)[C@@H](O[C@H]7[C@H](O)[C@@H](O)[C@@H](O[C@H]8[C@H](O)[C@@H](O)[C@@H](O[C@H]1[C@H](O)[C@H]2O)O[C@@H]8CO)O[C@@H]7CO)O[C@@H]6CO)O[C@@H]5CO)O[C@@H]4CO)O[C@@H]3CO`, the Potency entry in assay [1] and in assay [2] was “inactive” each time.
